# Assay results reported in PubChem BioAssay.
# Active and inactive are the calls of the source.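 The calls were made as follows, unless noted: active = fluorescence slope after compound addition differing from the mean of all screened samples at 99.7% confidence, in either direction; inactive = the rest.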
# Key:
# [1] = inhibitors of TNFa-induced NFkB p65 translocation, primary screen, imaging, HUVEC, MLSMR starter and 10KST1 sets (AID 438;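 active = inhibition above 20% together with a positive visual image hit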;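 also: compound added about 3h40 before a 20 min TNFalpha stimulation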;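 as to inhibition: signal is the nuclear over cytoplasmic p65 intensity ratio per well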); details: HUVEC TNFa-induced p65 nuclear translocation; cell count: measured here: nuclei count (cytotoxicity indicator), at 2.08 µM; inhibition: at 2 µM, stronger effect = higher value, 0% TNFa-plus-vehicle, 100% no-TNFa wells
# [2] = reduction of polyQ htt aggregates in cells – imaging, exon1htt(103Q)mCFP cells, high-content imaging, primary screen (AID 483;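 active = visual image review flags a hit and inhibition of aggregation exceeds 20%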;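 also: compound exposure lasted 3 days before fixation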;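 as to nuclei count: percent of the per-plate median nuclei count of sample wells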); details: exon1htt(103Q)mCFP cell line, aggregate imaging, at 2 µM; inhibition of aggregation: stronger effect = higher value; nuclei count: measured here: cell count, toxicity
# [3] = endothelial E-selectin expression blockers – imaging, HUVEC, immunofluorescence, MLSMR starter and 10KST1 sets, primary screen (AID 487;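 active = visually confirmed hit in the image check and inhibition above 20%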;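 as to inhibition: signal is fraction of cell area covered by stained E-selectin grains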;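 as to nuclei count: 100% = median nuclei count of all wells on the same plate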); details: HUVEC TNFalpha-induced E-selectin immunofluorescence imaging, at 2 µM; inhibition: stronger effect = higher value; nuclei count: measured here: cell number, toxicity
# [4] = molecular target: Voltage-gated potassium channel subunit beta-2 (Rattus norvegicus) (UniProt P62483); assay: inhibitors of rat Kvbeta2 reductase activity – biochemical, NADPH fluorescence, primary screen (AID 622;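 active = fluorescence slope higher than the sample average by over 3 SD, cut at about -0.22 in these data, passing the limit was not always enough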;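 also: slope of raw intensity against log time taken from 70 to 1610 s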); details: recombinant KvBeta, 4-cyanobenzaldehyde reduction, at 10 µM, stronger effect = higher value
# [5] = molecular target: Voltage-gated potassium channel subunit beta-2 (Rattus norvegicus) (UniProt P62483); assay: enhancers of rat Kvbeta2 NADPH turnover – biochemical, NADPH fluorescence, primary screen (AID 623;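 active = NADPH fluorescence slope more negative than the mean of all samples by about 3 SD, 99.7% confidence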;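 also: fluorescence intensity change per second fitted from 20 to 320 s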); details: Recombinant KvBeta, NADPH fluorescence decrease slope, 10 min; at 10 µM; stronger effect = lower value
# [6] = molecular target: Alpha-2C adrenergic receptor (Homo sapiens) (UniProt P18825); assay: compounds altering alpha2C-coupled GIRK flux – cell-based, HEK293 alpha2C/GIRK1/2, thallium flux, primary screen (AID 624); details: thallium flux BTC fluorescence, at 10 µM, actives lie on both sides;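 also: slope of fluorescence ratio to pre-addition baseline per second over 15 to 24 s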
# [7] = blockers of RIG-like receptor reporter activation – cell-based, Sendai virus stimulus, luciferase, 10K MLSCN set, TLR/RLR signaling modifier project, primary screen (AID 602276;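 active = inhibition at or above 50% at 10 µM; inactive = inhibition below 50%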;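 also: firefly luciferase from ISG56 promoter only with Renilla not read in this screen; 0% = Sendai virus plus DMSO and 100% = medium plus DMSO without virus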); details: HEK293 RL24 IRF3 luciferase reporter, at 10 µM, stronger effect = higher value
# [8] = TLR3 IRF3 reporter activation blockers – cell-based, poly I:C stimulus, luciferase, 10K MLSCN set, primary screen (AID 602277;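 active = inhibition of the reporter signal at or above 50%; inactive = inhibition below 50%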); details: HEK293-TLR3 RL24 IRF3 luciferase reporter, at 10 µM, stronger effect = higher value
# Sequence of Alpha-2C adrenergic receptor (Homo sapiens) (P18825 whole entry, looked up): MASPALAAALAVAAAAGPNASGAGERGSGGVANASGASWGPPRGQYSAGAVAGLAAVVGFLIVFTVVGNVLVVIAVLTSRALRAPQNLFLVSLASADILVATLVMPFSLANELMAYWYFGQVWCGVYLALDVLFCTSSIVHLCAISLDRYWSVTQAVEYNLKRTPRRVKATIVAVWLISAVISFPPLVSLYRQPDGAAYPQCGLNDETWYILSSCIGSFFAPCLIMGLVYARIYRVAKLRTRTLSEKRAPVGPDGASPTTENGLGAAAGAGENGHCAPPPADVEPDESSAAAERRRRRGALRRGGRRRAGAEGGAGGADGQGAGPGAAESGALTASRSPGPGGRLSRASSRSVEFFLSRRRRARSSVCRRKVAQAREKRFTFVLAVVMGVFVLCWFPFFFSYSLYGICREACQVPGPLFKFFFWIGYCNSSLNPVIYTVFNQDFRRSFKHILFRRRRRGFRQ
# Sequence of Voltage-gated potassium channel subunit beta-2 (Rattus norvegicus) (P62483 whole entry, looked up): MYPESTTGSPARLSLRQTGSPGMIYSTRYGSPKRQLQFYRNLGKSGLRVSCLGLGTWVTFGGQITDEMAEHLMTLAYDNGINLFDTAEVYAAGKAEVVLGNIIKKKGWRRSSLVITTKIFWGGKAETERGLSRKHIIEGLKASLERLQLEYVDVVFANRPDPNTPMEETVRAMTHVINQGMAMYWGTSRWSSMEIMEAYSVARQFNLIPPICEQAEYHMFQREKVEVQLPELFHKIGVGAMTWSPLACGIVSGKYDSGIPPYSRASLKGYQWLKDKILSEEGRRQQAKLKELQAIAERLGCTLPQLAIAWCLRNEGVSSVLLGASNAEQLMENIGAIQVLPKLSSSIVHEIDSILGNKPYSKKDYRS
Compound,cell count [1],inhibition [1],inhibition of aggregation [2],nuclei count [2],inhibition [3],nuclei count [3],fluorescence slope [4],NADPH fluorescence slope [5],slope [6],inhibition [7],inhibition [8]
O=S(=O)(c1cccs1)N1CCN(Cc2nc3ccccc3s2)CC1,283,3.3% (inactive),-5.8% (inactive),99.8%,1% (inactive),90.9%,-0.556 (inactive),3e-05 (inactive),0.00461 (inactive),-3.64% (inactive),-4.76% (inactive)
COc1cccc(-c2nc(CSCC(=O)N3CCc4ccccc43)c(C)o2)c1,326,8.5% (inactive),-5.9% (inactive),108%,22.5% (inactive),108%,-0.432 (inactive),2.9e-06 (inactive),0.00374 (inactive),-10.3% (inactive),-34.4% (inactive)
O=C(CSc1nnc(CNC(=O)c2cccs2)o1)NCCc1ccccc1,644,-2.2% (inactive),-14.6% (inactive),82.7%,-25.7% (inactive),115%,-0.375 (inactive),-4.4e-05 (inactive),0.00483 (inactive),18.5% (inactive),16.6% (inactive)
COc1ccc(NS(=O)(=O)c2ccc(NC(C)=O)cc2)cc1OC,352,-8.4% (inactive),2.1% (inactive),99.6%,-3.3% (inactive),76.2%,-0.379 (inactive),1.1e-05 (inactive),0.00616 (inactive),-6.14% (inactive),-66.4% (inactive)
Cc1nnc(SCC(=O)Nc2sc3c(c2C#N)CCCC3)[nH]c1=O,368,2.8% (inactive),-12.9% (inactive),114%,-31.8% (inactive),108%,-0.441 (inactive),1.2e-05 (inactive),0.00274 (inactive),8.57% (inactive),39.4% (inactive)
CCOC(=O)c1oc2ccccc2c1NC(=O)COC,602,-1.8% (inactive),15.5% (inactive),92.3%,66.5% (inactive),59.1%,-0.486 (inactive),-1.7e-05 (inactive),0.00552 (inactive),-14.3% (inactive),4.92% (inactive)
Cn1c(=O)n(Cc2ccc(F)cc2)c(=O)c2c1nc1n2CCCN1Cc1ccccc1,698,1.6% (inactive),-3.6% (inactive),119%,-41.3% (inactive),148%,-0.448 (inactive),-6e-05 (inactive),0.00383 (inactive),7.62% (inactive),12.8% (inactive)
Cc1cccc2cc(CN(CCCO)C(=O)Nc3ccc(Cl)cc3)c(=O)[nH]c12,402,5.6% (inactive),-13% (inactive),117%,-307% (inactive),156%,-0.646 (inactive),1e-05 (inactive),0.00902 (inactive),12.2% (inactive),-2.7% (inactive)
O=C(CN(Cc1ccco1)C(=O)CNS(=O)(=O)c1ccc(F)cc1)NCCc1ccccc1,520,-2.1% (inactive),-2.1% (inactive),92.1%,-38.5% (inactive),112%,-0.481 (inactive),-2.9e-05 (inactive),0.00696 (inactive),-0.0533% (inactive),19.8% (inactive)
CCc1ccccc1NC(=O)CSc1ncn[nH]1,306,9% (inactive),-8.6% (inactive),101%,40% (inactive),102%,-0.397 (inactive),-1.9e-06 (inactive),0.00367 (inactive),1.64% (inactive),32.7% (inactive)
CCOC(=O)C1C2C=CC3(CN(Cc4ccco4)C(=O)C13)O2 (centres undefined),480,5.5% (inactive),16.2% (inactive),114%,-57.8% (inactive),115%,-0.469 (inactive),-6.4e-05 (inactive),0.00537 (inactive),13.9% (inactive),21.7% (inactive)
O=C(c1cccs1)N1CCN=C1SCc1ccccc1,435,3.1% (inactive),6.2% (inactive),106%,-33.5% (inactive),111%,-0.445 (inactive),-9.7e-05 (inactive),0.00597 (inactive),2.79% (inactive),-0.0227% (inactive)
COC(=O)c1ccccc1OCC(=O)NC1CCCCC1,400,2.8% (inactive),-13.9% (inactive),110%,-140% (inactive),112%,-0.511 (inactive),-1.1e-05 (inactive),0.00395 (inactive),-18.9% (inactive),-61.5% (inactive)
CC(=O)Nc1ccc(S(=O)(=O)N2CCC(NC(C)=O)(c3cccc(F)c3)CC2)cc1,682,-5.8% (inactive),-25.6% (inactive),130%,-10.1% (inactive),109%,-0.494 (inactive),-4.3e-05 (inactive),0.0062 (inactive),8.44% (inactive),28.9% (inactive)
